FLuc inh-1 = Firefly luciferase inhibition profiling of diverse chemical library using quantitative high-throughput screening; purified P. pyralis luciferase, luminescence, biochemical; Potency, µM (highest dose often 115 µM), usual class: inhibitors; 76,000 tested, 2.5% active; AID 1347043, 2019; further: on the % scale 0 is the no-effect control and ±100 the full control effect; nearly all actives have a fitted effect of over 65% in size
Target sequence (P08659 whole entry, looked up): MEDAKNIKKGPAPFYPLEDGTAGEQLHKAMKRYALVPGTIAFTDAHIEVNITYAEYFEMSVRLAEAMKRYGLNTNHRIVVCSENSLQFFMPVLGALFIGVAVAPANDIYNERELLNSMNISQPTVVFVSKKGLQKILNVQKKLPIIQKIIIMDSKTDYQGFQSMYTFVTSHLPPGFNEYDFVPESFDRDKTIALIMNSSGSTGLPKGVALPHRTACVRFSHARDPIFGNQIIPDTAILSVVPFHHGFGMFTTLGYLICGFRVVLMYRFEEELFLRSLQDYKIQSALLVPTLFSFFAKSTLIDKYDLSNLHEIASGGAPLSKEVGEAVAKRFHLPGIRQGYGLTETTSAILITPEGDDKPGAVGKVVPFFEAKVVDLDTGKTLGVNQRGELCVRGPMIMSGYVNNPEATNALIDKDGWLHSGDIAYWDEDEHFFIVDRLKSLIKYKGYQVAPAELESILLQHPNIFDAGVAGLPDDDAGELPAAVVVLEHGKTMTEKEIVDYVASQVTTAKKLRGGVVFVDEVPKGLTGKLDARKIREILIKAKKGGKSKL
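FLuc 10nM, D-luciferin 10uM, ATP 10uM, Mg acetate 10mM, Tris acetate pH 7.5, Tween/BSA; cpd qHTS; enzyme added last; CCD luminescence.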
HEK cytotox = Cytotoxic Profiling in HEK 293 Cell Line of Diverse Libraries Using Quantitative High-Throughput Screening; HEK 293 viability, ATP luminescence (CellTiter-Glo), 48-72 h; Potency, µM (doses to about 115 µM), for the others: at the highest dose activity change, negative = cytotoxicity, actives largely listed as inhibitors; 94,000 tested, 6.6% active; AID 1345083, 2018; further: on the % scale 0 is the no-effect control and ±100 the full control effect; nearly all actives have a fitted effect of over 60% in size
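qHTS cytotoxicity; HEK 293, 250 cells/well; compound pinned; 48 or 72 hr, 37 degree Celsius, 5% CO2, 95% humidity; CellTiter-Glo, 10 min RT; luminescence (ATP).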
hNpr1 antagonist = Natriuretic polypeptide receptor (hNpr1) antagonism - Primary qHTS. Atrial natriuretic peptide receptor 1 (Homo sapiens), P16066. 76,000 tested, 1.6% active. AID 1347048, 2019. HEK293 hNpr1 GloSensor cGMP, ANP-stimulated luminescence. Potency, µM (top dose mostly 46.3 µM), without a hit: at the highest dose activity change, negative = inhibition, usual class: inhibitors; calls by dose curve; further: on the % scale 0 is the no-effect control and ±100 the full control effect; nearly all actives have a fitted effect of over 60% in size
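HEK293 cells stably expressing human Npr1 and cGMP GloSensor pGS-40F, loaded 2 h with 2% GloSensor reagent, given compound 30 min at room temperature. Luminescence read before and 20 min after 0.1 nM hNppA.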
3T3 cytotox = Cytotoxic Profiling in NIH 3T3 Cell Line of Diverse Libraries Using Quantitative High-Throughput Screening; NIH 3T3 viability, CellTiter-Glo ATP luminescence, 48-72 h; Potency, µM (doses to about 96.7 µM), for the others: top-dose activity change, negative = cytotoxicity, actives largely listed as inhibitors; 94,000 tested, 4.3% active; AID 1345082, 2018; further: on the % scale 0 is the no-effect control and ±100 the full control effect; nearly all actives have a fitted effect of over 55% in size
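NIH 3T3 cells at 400 cells/well received 23 nL of compound by pintool and were incubated 48 or 72 h at 37 °C. Viability was read as ATP-coupled CellTiter-Glo luminescence.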
FLuc SDR -ATP = Firefly luciferase (FLuc-C-HiBiT) SDR gain of signal screen - without ATP. shares compounds with FLuc inh-1. Purified FLuc-C-HiBiT, Nano-Glo HiBiT luminescence, no ATP. 1,300 tested, 7.8% active. Potency, µM (titrated, usually from 32.7 µM), inactives show top-dose activation (signal gain), hits mostly activators; further: nearly all actives have a fitted effect of over 55% in size
FLuc SDR ATP = Firefly luciferase (FLuc-C-HiBiT) SDR gain of signal screen - plus ATP. AID 1963319, 2024. shares compounds with FLuc inh-1. Potency, µM (titrated, usually from 32.7 µM), without a hit: at the highest dose activation (gain of signal), hits mostly activators. 1,300 tested, 8.7% active. purified FLuc-C-HiBiT + ATP, HiBiT complementation luminescence;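 further: signal reports ligand binding via conformational change of the enzyme rather than luciferase catalysis; % of control where 0% means no effect; nearly all actives have a fitted effect of over 55% in size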
FLuc inh-2 = Firefly luciferase (FLuc-C-HiBiT) enzymatic inhibition screen - Functional assay; Potency, µM (doses to about 32.7 µM), for the others: at the top dose activity change, negative = inhibition, most hits filed as inhibitors; AID 1963320, 2024; purified FLuc-C-HiBiT enzyme, luciferin luminescence; shares compounds with FLuc inh-1; 1,300 tested, 42% active; further: on the % scale 0 is the no-effect control and ±100 the full control effect; nearly all actives have a fitted effect of over 70% in size
Starred values were filed as active, the others as inactive; i = inactive; ? = inconclusive; nt = no result given; [ ] = remark or other dose. Shown are actives, neighbours in structure and some others; about 11% of the full set was active somewhere. Unless noted, the call rests on the fitted dose curve; in most records, active means well fitted curve in the direction sought with a large enough effect; inconclusive means small, poorly fitted or top-dose-only effect, or another doubt; inactive means no such curve, though single readings can be large; an effect the other way counts as inactive or inconclusive. Potency means the concentration at half of the fitted maximal effect.

SMILES | FLuc inh-1 | HEK cytotox | hNpr1 antagonist | 3T3 cytotox | FLuc SDR -ATP | FLuc SDR ATP | FLuc inh-2
COc1ccc(N2CCN(C(=O)Cn3cccc3-c3nc(-c4ccc5c(c4)OCO5)no3)CC2)cc1 | i | 0.7% | -1.0% | 0.0% | 15.3% | 11.7% | -3.2%
CC1(C)CNC(=O)c2nc(CCSCc3ccco3)[nH]c2C1 | i | 0.3% | -1.1% | 0.1% | nt | nt | nt
CCn1cc(-c2ccc(OC)cc2)cc1C(=O)O | 25.1µM* | ? | -2.6% | -23.0% | 16.2% | 14.4% | ?
O=C(Nc1n[nH]c2cc(-c3ccccc3)ccc12)C1CC1 | nt | nt | nt | nt | 18.3% | 11.3% | ?
Cc1ccc(-c2cc(C(=O)N3CCC(Cc4nncn4CC4CC4)CC3)c3ccccc3n2)cc1C | 1.58µM* | ? | ? | 20µM* | 12.4µM* | ? | 1.97µM*
COc1ccc(-c2nc(-c3ccc(C(=O)O)cc3)no2)cc1 | nt | nt | nt | nt | 12.4µM* | 0.111µM* | 0.111µM*
NC(=O)C(=O)N1CCN2C(=O)c3cc(-c4ccc(Cl)cc4)ccc3NC(=O)[C@@H]2C1 | i | ? | -1.2%[70.6 µM] | ? | nt | nt | nt
c1ccc(-n2cc(CN3CCCC(OCc4cccnc4)C3)nn2)cc1 (stereo unspecified) | i | -12.4% | -3.0% | -9.7% | nt | nt | nt
COc1cccc(-n2nnc(-c3nc(-c4ccccc4F)no3)c2C)c1 | nt | nt | nt | nt | 18.0% | ? | 5.56µM*
c1ccc(OCc2noc(-c3ccc(NC4CCSC4)nc3)n2)cc1 (stereo unspecified) | ? | ? | -11.9% | ? | nt | nt | nt
O=C(O)c1ccc(-c2noc(-c3cccc(C(F)(F)F)c3)n2)cc1 | nt | nt | nt | nt | 11.7% | 19.8% | ?
CCS(=O)(=O)Nc1ccc(C2(C(=O)NC(C)c3ccccc3)CCCCC2)cc1 (stereo unspecified) | i | ? | -3.1% | -26.9% | nt | nt | nt
O=C(O)c1cccc2c1CCN2C(=O)Nc1ccc(F)cc1 | 0.0079µM* | 8.91µM* | 0.316µM* | ? | 11.1µM* | 0.0062µM* | 0.0035µM*
COCCOc1nc(N)c2[nH]c(=O)n(Cc3ccc(C(=O)O)cc3)c2n1 | nt | nt | nt | nt | 12.1%[11.8 µM] | 7.0%[11.8 µM] | -1.2%[11.8 µM]
Cc1ccc(C(=O)Nc2cccc(C(=O)O)c2)cc1 | nt | nt | nt | nt | 12.4µM* | 0.0495µM* | 0.0556µM*
CN1CC2(CCN(Cc3ccc(-c4ccc(Cl)cc4)o3)C2)OC1=O (stereo unspecified) | i | ? | -13.3% | ? | nt | nt | nt
O=C(NCCc1ccc(Cl)cc1)c1nc(-c2ccc(Cl)cc2Cl)c2cnccn12 | nt | ? | nt | -26.0% | nt | nt | nt
Cc1c(Cl)cccc1-n1nnc(-c2nc(-c3ccc4c(c3)OCO4)no2)c1C | nt | nt | nt | nt | 18.0% | 15.9% | 11.1µM*
COCCN1CCC2(C1)CN(C)c1ccc(C(=O)Nc3ccccc3)cc12 (stereo unspecified) | 0.631µM* | 79.4µM* | 6.31µM* | ? | 4.04µM* | ? | 1.14µM*
COc1cccc(-c2cc(C3CCN(C(=O)NC4CCCC4)CC3)[nH]n2)c1 | i | ? | -21.7% | -16.3% | nt | nt | nt
COC1C(=O)N(c2cccc(F)c2)C12CCN(S(=O)(=O)c1ccccc1C)CC2 (stereo unspecified) | i | ? | -15.6% | ? | nt | nt | nt
O=C(c1ccccn1)N1CCC(c2cc(-c3ccccc3)n[nH]2)CC1 | i | ? | 0.7% | -17.4% | nt | nt | nt
COc1ccc(-c2nc3ccccc3s2)cc1NC(=O)c1ccc(C#N)cc1F | nt | nt | nt | nt | 12.5% | 9.0% | -0.8%
COc1ccc2[nH]c(C[C@@H]3C[C@@H](C(C)C)[C@H](CN)C=C3C)nc2n1 | i | ? | ? | ? | nt | nt | nt
CCOc1ccccc1CNC(=O)c1c(C)noc1-c1ccc2c(c1)OCO2 | i | ? | -7.7% | ? | nt | nt | nt

Bioassay records from PubChem BioAssay.
